The record followed here is PubChem BioAssay (NCI).

This is part of a sample that, as a whole, favours compounds with a hit. Of some 83,000 tested, about 20% had one in any assay.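 96-well plates, one dose, 48 hours. Percent growth reported; active if below 10.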 A number with no mark means an inactive call. Active and inactive are the calls of the source.

Some test systems named below: SK-MEL-2 melanoma; EKVX NSCLC; SN12C renal; UO-31 renal; TK-10 renal; ACHN renal; CAKI-1 renal; A498 renal; CCRF-CEM leukemia; MOLT-4 leukemia; SR leukemia; RPMI-8226 leukemia; OVCAR-5 ovarian; OVCAR-4 ovarian; SK-OV-3 ovarian; IGROV1 ovarian; OVCAR-3 ovarian; HS 578T breast; NCI/ADR-RES ovarian; OVCAR-8 ovarian.
Common to all, as to assay: NCI-60 one-dose screen, 48 h (100 = growth as untreated, 0 = no growth, -100 = all killed)
What all share (settings): 10 µM unless noted

`C=C1C(=O)O[C@H]2[C@H]1CC/C(COC(=O)CCC(=O)NCCOCCOCC(=O)Nc1ccc(OC)c(C(N)=O)c1O)=C\CC[C@@]1(C)O[C@@H]21`: the growth with SK-MEL-2 melanoma is 89.7%; in the assay with EKVX NSCLC, 94.4%; in the assay on SN12C renal it was 92.7%; with UO-31 renal, 92%; with TK-10 renal it was 96%; with ACHN renal it was 87.3%. Also, the growth with CAKI-1 renal is 81.2%; in the assay with A498 renal, 101%; in the assay on CCRF-CEM leukemia, 53.7%; in the assay with MOLT-4 leukemia, 97.1%; in the assay on SR leukemia, 46.8%; in the assay on RPMI-8226 leukemia, 87%. Moreover, the growth in the assay on OVCAR-5 ovarian was 109%; with OVCAR-4 ovarian, 110%; in the assay with SK-OV-3 ovarian, 96.7%; with IGROV1 ovarian, 59.2%; in the assay with OVCAR-3 ovarian it was 85%; in the assay on HS 578T breast it was 109%.

On to `O=C(O)CCC(=O)Nc1nnc(-c2ccccc2)s1`, for which the growth with SK-MEL-2 melanoma is 106%; in the assay on EKVX NSCLC, 95.3%; in the assay with SN12C renal, 104%; in the assay with UO-31 renal, 106%; in the assay with TK-10 renal it was 111%; in the assay on ACHN renal, 109%. The growth with CAKI-1 renal is 97.8%; in the assay with A498 renal, 98.9%; in the assay with CCRF-CEM leukemia, 106%; in the assay with MOLT-4 leukemia, 111%; in the assay on SR leukemia it was 95.6%; in the assay with RPMI-8226 leukemia it was 99.4%. Besides, the growth was 107% in the assay on OVCAR-5 ovarian; 109% in the assay on OVCAR-4 ovarian; 95.6% in the assay with SK-OV-3 ovarian; 112% with IGROV1 ovarian; 101% with OVCAR-3 ovarian; 111% in the assay on HS 578T breast. Further, the growth in the assay on NCI/ADR-RES ovarian was 107%.

Turning to `C=C1C(=O)O[C@H]2[C@H]1CC/C(COC(=O)CSCC(=O)OC/C1=C/CC[C@@]3(C)O[C@H]3[C@H]3OC(=O)C(=C)[C@@H]3CC1)=C\CC[C@@]1(C)O[C@@H]21`, the growth in the assay with SK-MEL-2 melanoma is 68%; in the assay with EKVX NSCLC, 57.7%; in the assay on SN12C renal, 22.1%; in the assay with UO-31 renal, 3.4% (active); in the assay on TK-10 renal it was 9.84% (active); with ACHN renal, 2.35% (active). The growth in the assay on CAKI-1 renal was 76.4%; in the assay with A498 renal, 81.1%; in the assay on CCRF-CEM leukemia, -7.55% (active); in the assay with MOLT-4 leukemia, -3.7% (active); in the assay with SR leukemia it was 0.996% (active); with RPMI-8226 leukemia, -2.24% (active). The growth was 87.3% with OVCAR-5 ovarian; 46.6% with OVCAR-4 ovarian; 97.5% with SK-OV-3 ovarian; 7.28% (active) with IGROV1 ovarian; 3.24% (active) in the assay on OVCAR-3 ovarian; 59.7% with HS 578T breast. Further, the growth in the assay with NCI/ADR-RES ovarian was 86.2%.

Take `COc1cc(/C=N/NC(=O)c2ccc(C)nc2)cc(OC)c1OC`: the growth was 79.3% in the assay on SK-MEL-2 melanoma; 90.4% in the assay with EKVX NSCLC; 102% in the assay with SN12C renal; 65.6% with UO-31 renal; 81.3% in the assay with TK-10 renal; 91.2% in the assay with ACHN renal. Moreover, the growth in the assay on CAKI-1 renal was 79.8%; in the assay on A498 renal, 93.2%; in the assay on CCRF-CEM leukemia, 87%; in the assay with MOLT-4 leukemia, 57.8%; in the assay on SR leukemia, 103%; in the assay with RPMI-8226 leukemia, 121%. Also, the growth was 103% in the assay on OVCAR-5 ovarian; 96.4% in the assay on OVCAR-4 ovarian; 112% in the assay with SK-OV-3 ovarian; 107% in the assay on IGROV1 ovarian; 119% in the assay on OVCAR-3 ovarian; 88.6% in the assay with HS 578T breast. In the assay on NCI/ADR-RES ovarian, the growth was 102%.

Regarding `c1cc(NCCc2ccncc2)nc(-n2cnc3ccccc32)c1`, the growth was 86.8% with SK-MEL-2 melanoma; 102% in the assay on EKVX NSCLC; 90.4% with SN12C renal; 74.9% with UO-31 renal; 86.9% in the assay with TK-10 renal; 65.4% in the assay on ACHN renal. Besides, the growth is 81.2% in the assay on CAKI-1 renal; 69.3% in the assay on A498 renal; 99.8% in the assay with CCRF-CEM leukemia; 86.4% in the assay on MOLT-4 leukemia; 58.2% with SR leukemia; 68.5% in the assay with RPMI-8226 leukemia. Further, the growth in the assay with OVCAR-5 ovarian is 98%; in the assay with OVCAR-4 ovarian, 96.7%; with SK-OV-3 ovarian it was 97.2%; in the assay on IGROV1 ovarian, 73.1%; in the assay with OVCAR-3 ovarian, 96.2%; with HS 578T breast, 98.2%. Further, the growth with NCI/ADR-RES ovarian was 90.7%.

Take `Cc1nn(-c2ccccc2)c2c1N=c1s/c(=C\c3ccc(C(F)(F)F)cc3)c(=O)n1CN2`: the growth is 47.1% in the assay with SK-MEL-2 melanoma; 59.3% in the assay on EKVX NSCLC; 71.4% with SN12C renal; 43.4% in the assay with UO-31 renal; 80% in the assay on TK-10 renal; 59.8% in the assay with ACHN renal. For the same compound, the growth in the assay with CAKI-1 renal was 59.9%; in the assay on A498 renal, 63.5%; in the assay with CCRF-CEM leukemia, 38.3%; with MOLT-4 leukemia, 98.8%; in the assay with SR leukemia, 97.9%; with RPMI-8226 leukemia, 16.2%. Also, the growth in the assay on OVCAR-5 ovarian was 93.4%; with OVCAR-4 ovarian, 51.2%; in the assay on SK-OV-3 ovarian, 91.5%; in the assay with IGROV1 ovarian, 68.3%; with OVCAR-3 ovarian it was 138%; in the assay on HS 578T breast it was 96.9%. Further, the growth in the assay on NCI/ADR-RES ovarian is 40.4%.

As to `Cc1cc2[nH]c(=O)c3c4ncccc4cn3c2cc1C`, the growth was 93.8% in the assay on SK-MEL-2 melanoma; 60.9% in the assay with EKVX NSCLC; 39.3% with SN12C renal; 37.1% in the assay with UO-31 renal; 18.1% in the assay on TK-10 renal; 32.2% in the assay with ACHN renal. In addition, the growth with CAKI-1 renal was -24.7% (active); with A498 renal, 105%; with CCRF-CEM leukemia it was 21.7%; in the assay on MOLT-4 leukemia, 19.4%; in the assay on SR leukemia, -1.41% (active); in the assay on RPMI-8226 leukemia, 2.89% (active). The growth in the assay on OVCAR-8 ovarian was 39.6%; in the assay with SK-OV-3 ovarian, 87.4%; in the assay with IGROV1 ovarian, 24.5%; in the assay with OVCAR-3 ovarian, -21.7% (active); in the assay with HS 578T breast, 101%; in the assay on NCI/ADR-RES ovarian, 34.3%.

Regarding `c1ccc(Cc2nn3cc(-c4ccccc4)nc3s2)cc1`, the growth in the assay with SK-MEL-2 melanoma was 97%; in the assay on EKVX NSCLC, 95.9%; in the assay with SN12C renal it was 103%; in the assay on UO-31 renal it was 95.4%; in the assay on TK-10 renal it was 89.5%; with ACHN renal it was 106%. For the same compound, the growth with CAKI-1 renal was 98.7%; in the assay with A498 renal it was 96.5%; in the assay on CCRF-CEM leukemia, 102%; with MOLT-4 leukemia, 93.9%; in the assay on SR leukemia, 82.1%; with RPMI-8226 leukemia, 98.3%. Further, the growth is 109% in the assay on OVCAR-5 ovarian; 106% in the assay with OVCAR-4 ovarian; 112% in the assay on SK-OV-3 ovarian; 106% with IGROV1 ovarian; 105% in the assay on OVCAR-3 ovarian; 115% in the assay on HS 578T breast. For the same compound, in the assay with NCI/ADR-RES ovarian, the growth was 102%.
